According to PubChem BioAssay:
Results filed as inconclusive are left out. The source made the active and inactive calls.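 Rule for the calls, unless noted: active = viability at or below 10% of carrier control in both of two separate runs; inconclusive = viability at or below 10% in only one of the two runs; inactive = the rest.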

Key:
[1] = reducers of endogenous Her2 protein level, primary screen, SKBR3 breast tumor cells, AlphaScreen, ATP viability (AID 461;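 active = Her2 level under about 52% in both replicate screens, with viability over 70% of control, limit read from the data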;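 for Her2 level: lower value means less Her2 protein in the cells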;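 for viability: percent of carrier control wells set as 100% viability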); details: 18-24 h, measured here: SKBR3 viability, ATP luminescence, at 10 µM
[2] = molecular target: Receptor tyrosine-protein kinase erbB-2 (Homo sapiens) (UniProt P04626); assay: as above; details: 18-24 h, at 10 µM, stronger effect = lower value
[3] = SK-BR-3 cell growth inhibitors, pilot screen, 24 h, human (AID 572); details: SK-BR-3 viability, CellTiter-Glo luminescence, at 10 µM, stronger effect = lower value;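 note: compound exposure lasted between 18 and 24 h rather than exactly 24 h; 100% = carrier-treated control wells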
[4] = HUVEC growth inhibition – cell-based, human, primary screen (AID 575;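 active = viability at or below 30% in both replicate assays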;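 note: 100% = median of untreated cell wells with 0.1% DMSO on each plate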); details: HUVEC proliferation, CellTiter-Glo luminescence, 72 h; at 10 µM; stronger effect = lower value
[5] = growth inhibitors of H69AR lung tumor, primary screen, human, duplicate replicates (AID 580;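 active = viability at or under a set limit in both replicates, limit being median viability minus 3 SD, cut at about 48% in these data, passing the limit was not always enough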;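 note: 100% = mean luminescence of untreated wells and 0% = no signal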); details: H69AR lung tumor cells viability, ATP luminescence, 72 h; at 10 µM; stronger effect = lower value
[6] = reversal of MRP1-mediated doxorubicin resistance, pilot screen, H69AR cells, doxorubicin co-treatment (AID 601;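 active = viability loss from added drug above about 55%, and viability with drug at most 40%, in both replicates, limit read from the data, passing the limit was not always enough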); details: CellTiter-Glo, 72 h, at 10 µM; for differential viability (reversal): stronger effect = higher value
[7] = 384-well plate pilot, post-Golgi transport modulator project, inhibition of yeast transport mutant growth (AID 636; in the data active = inhibition above about 31%); details: absorbance 615 nm, about 18 h, stronger effect = higher value
[8] = growth suppression of yeast trafficking mutant, preliminary HTS, modulators of trafficking downstream of Golgi apparatus project, 1536-format plate, OD 615 nm (AID 637; in the data active = inhibition above about 30%); details: yeast transport mutant growth, absorbance 615 nm, 18 h; stronger effect = higher value
[9] = OD615 S. cerevisiae growth inhibition, permissive medium, pilot counter-assay, permissive growth control for S. cerevisiae lifespan shortening project (AID 705;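 active = growth inhibition above 25% in both replicates, a cutoff set 3 SD above the mean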); details: OD615, 24 h, at 10 µM, stronger effect = higher value
[10] = Restrictive medium S. cerevisiae growth inhibition, OD615, pilot screen of yeast lifespan reduction project, restrictive growth control (AID 706;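 active = growth inhibition above a set limit, 3 SD over mean compound inhibition, in both replicates, cut at about 43% in these data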;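 note: modified DeaD lifespan yeast strain shifted to restrictive glucose medium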); details: OD615, 48 h, at 10 µM, stronger effect = higher value
[11] = viability gain of MRP-1-high H69AR cells under doxorubicin, pilot screen, MRP-1 activator project, CellTiter-Glo, duplicate (AID 807;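 active = viability increase at or above a cutoff of the median across tested compounds plus 3 SD, cut at about 8.5% in these data, passing the limit was not always enough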;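 note: compound pretreatment 18-22 h then 72 h combined with doxorubicin; 0% = doxorubicin alone and 100% = vehicle without doxorubicin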); details: H69AR viability with doxorubicin, CellTiter-Glo luminescence; at 10 µM; stronger effect = higher value
[12] = growth suppression of beta-catenin knockout HCT116, pilot screen, human colon tumor cells (AID 823;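 active = cell viability at or below a set limit in both duplicate runs, the limit being the all-compound median minus 4 SD, cut at about 23% in these data, passing the limit was not always enough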;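 note: 0% = wells killed by 20 µM Hyamine and 100% = untreated DMSO cell wells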); details: CellTiter-Glo, 60 h, at 10 µM, stronger effect = lower value
[13] = growth suppression of PTEN-deleted HCT116, pilot screen, cell-based, HCT116 clonal line, CellTiter-Glo (AID 824;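 active = viability at or below 27.92% in each of two runs, the all-compound median minus 4 SD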;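 note: 0% = 20 µM Hyamine control and 100% = vehicle cell control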); details: 60 h, at 10 µM, stronger effect = lower value
[14] = inhibitors of the yeast RAM network, pilot screen, dse1pr::URA3 reporter, 5-FOA selection (AID 869;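 active = inhibition over a set limit, the all-compound mean plus 3 SD, in both replicate runs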;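 note: 0% = DMSO wells with no growth and 100% = 10 µM 1-NA-PP1 with full growth; RAM network block rescues cells from 5-FOA so hits raise OD615 growth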); details: S. cerevisiae dse1pr::URA3 5-FOA growth, OD615, 2 d; at 10 µM; stronger effect = higher value; strain carries analog-sensitive mutant Cbk1 kinase
[15] = RAM signaling pathway blockade in yeast – S. cerevisiae, Pdr1DBD-CYC8 efflux-inhibited sensitized strain, primary screen (AID 1298;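 active = RAM network inhibition above 8.4% in each of two replicates, 3 SD over the compound average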;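 note: 0% = DMSO untreated cells without growth and 100% = 10 µM 1-NA-PP1 full growth; higher means more yeast growth rescued from 5-FOA killing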); details: S. cerevisiae cbk1-as DSE1-URA3 strain, 5-FOA growth OD615, 2 d; at 50 µM; stronger effect = higher value
[16] = H69AR cells + 2 uM doxorubicin, measured here: viability with 2 uM doxorubicin, stronger effect = lower value
[17] = H69AR cells, compound alone cytotoxicity

Sequence of Receptor tyrosine-protein kinase erbB-2 (Homo sapiens) (P04626 whole entry, looked up): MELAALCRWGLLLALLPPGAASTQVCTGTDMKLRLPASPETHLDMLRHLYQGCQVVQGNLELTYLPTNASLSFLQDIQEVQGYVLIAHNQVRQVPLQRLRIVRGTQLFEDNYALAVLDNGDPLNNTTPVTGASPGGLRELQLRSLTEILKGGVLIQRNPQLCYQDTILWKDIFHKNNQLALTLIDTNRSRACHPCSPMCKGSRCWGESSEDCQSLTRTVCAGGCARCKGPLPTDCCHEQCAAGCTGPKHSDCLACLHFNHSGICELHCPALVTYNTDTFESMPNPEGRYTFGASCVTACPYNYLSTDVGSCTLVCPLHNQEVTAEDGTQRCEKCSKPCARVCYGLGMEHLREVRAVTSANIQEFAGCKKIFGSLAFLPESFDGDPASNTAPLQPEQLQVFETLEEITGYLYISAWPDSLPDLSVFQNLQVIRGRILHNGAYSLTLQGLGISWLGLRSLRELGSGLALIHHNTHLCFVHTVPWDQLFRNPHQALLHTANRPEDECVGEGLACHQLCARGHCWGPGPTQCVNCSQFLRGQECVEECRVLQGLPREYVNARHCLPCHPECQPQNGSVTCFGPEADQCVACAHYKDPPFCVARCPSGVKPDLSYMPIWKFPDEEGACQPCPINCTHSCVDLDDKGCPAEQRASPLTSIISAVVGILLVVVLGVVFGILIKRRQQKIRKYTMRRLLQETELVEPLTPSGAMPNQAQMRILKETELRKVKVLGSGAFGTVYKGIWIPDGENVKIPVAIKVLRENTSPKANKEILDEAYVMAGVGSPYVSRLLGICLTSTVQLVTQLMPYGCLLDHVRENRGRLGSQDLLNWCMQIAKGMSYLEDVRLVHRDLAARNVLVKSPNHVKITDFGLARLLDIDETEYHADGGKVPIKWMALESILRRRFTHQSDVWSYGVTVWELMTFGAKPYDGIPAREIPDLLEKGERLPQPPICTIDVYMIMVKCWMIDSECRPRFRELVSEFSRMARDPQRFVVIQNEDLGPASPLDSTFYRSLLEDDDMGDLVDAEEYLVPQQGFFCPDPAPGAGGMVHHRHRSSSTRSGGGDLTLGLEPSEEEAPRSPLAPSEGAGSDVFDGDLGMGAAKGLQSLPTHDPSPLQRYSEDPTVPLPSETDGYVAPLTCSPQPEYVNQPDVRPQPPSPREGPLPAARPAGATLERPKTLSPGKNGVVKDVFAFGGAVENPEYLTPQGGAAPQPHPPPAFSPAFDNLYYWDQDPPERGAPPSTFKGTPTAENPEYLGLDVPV

For COc1ccc(-n2c(Cc3cccn3C)nnc2SCC(=O)Nc2ccc(Cl)cc2)cc1, the viability [1] was 99%, the Her2 level [2] was 58% (inactive) and the viability [3] was 99% (inactive). The viability [4] was 46.6% (inactive), the viability [5] was 70.7% (inactive) and the differential viability (reversal) ([6]; H69AR cells + 2 uM doxorubicin) was -8.34% (inactive). The viability [6, 16] was 79%, the viability [6, 17] was 70.7% and the inhibition [7] was -0.38% (inactive). For the same compound, the inhibition [8] was 2% (inactive), the growth inhibition [9] was 4.53% (inactive) and the growth inhibition [10] was 8.94% (inactive). The viability increase [11] was -6.37% (inactive), the viability [12] was 47.6% (inactive) and the viability [13] was 51.3% (inactive). For the same compound, the inhibition [14] was -0.125% (inactive) and the RAM network inhibition [15] was 5.81% (inactive).

In the case of O=C(Cn1ncc2c(=O)oc3ccccc3c21)NCCCN1CCCC1=O, the viability [1] is reported as 86.5%, the Her2 level [2] is reported as 106% (inactive) and the viability [3] is reported as 86.5% (inactive). For the same compound, the viability [4] was 93.1% (inactive), the viability [5] was 101% (inactive) and the differential viability (reversal) ([6]; H69AR cells + 2 uM doxorubicin) was 16.6% (inactive). For the same compound, the viability [6, 16] was 84.4%, the viability [6, 17] was 101% and the inhibition [7] was 1.79% (inactive). For the same compound, the inhibition [8] was -3% (inactive), the growth inhibition [9] was 1.48% (inactive) and the growth inhibition [10] was -6.73% (inactive). For the same compound, the viability increase [11] was -0.08% (inactive), the viability [12] was 101% (inactive) and the viability [13] was 113% (inactive). The inhibition [14] was 1.86% (inactive) and the RAM network inhibition [15] was 3.58% (inactive).

With CCN(CC)C(=O)COc1ccc2oc(C)c(C(=O)OC(C)C)c2c1 the viability [1] was 83%, the Her2 level [2] was 104% (inactive) and the viability [3] was 83% (inactive). The viability [4] was 91.4% (inactive), the viability [5] was 74.1% (inactive) and the differential viability (reversal) ([6]; H69AR cells + 2 uM doxorubicin) was -4.69% (inactive). For the same compound, the viability [6, 16] was 78.8%, the viability [6, 17] was 74.1% and the inhibition [7] was -1.69% (inactive). For the same compound, the inhibition [8] was -6% (inactive), the growth inhibition [9] was -11.4% (inactive) and the growth inhibition [10] was -9.19% (inactive). For the same compound, the viability increase [11] was -6.09% (inactive), the viability [12] was 84.2% (inactive) and the viability [13] was 84.8% (inactive). For the same compound, the inhibition [14] was 1.08% (inactive) and the RAM network inhibition [15] was 7.42% (inactive).

For CCC1CCCCN1CCCNC(=O)CC1Oc2ccc(C)cc2NC1=O (stereo not given), the viability [1] was 110%, the Her2 level [2] was 97.5% (inactive) and the viability [3] was 110% (inactive). The viability [4] was 74.3% (inactive), the viability [5] was 89.1% (inactive) and the differential viability (reversal) ([6]; H69AR cells + 2 uM doxorubicin) was -3.82% (inactive). The viability [6, 16] was 92.9%, the viability [6, 17] was 89.1% and the inhibition [7] was -2.27% (inactive). For the same compound, the inhibition [8] was -0.49% (inactive), the growth inhibition [9] was 2.28% (inactive) and the growth inhibition [10] was 0.165% (inactive). The viability increase [11] was -3.12% (inactive), the viability [12] was 95% (inactive) and the viability [13] was 91.1% (inactive). For the same compound, the inhibition [14] was 1.57% (inactive) and the RAM network inhibition [15] was 2.53% (inactive).

In the case of CC1CCN(C(=O)CSCC(=O)Nc2nc(-c3cccs3)cs2)CC1, the viability [1] is reported as 86%, the Her2 level [2] is reported as 80.5% (inactive) and the viability [3] is reported as 86% (inactive). For the same compound, the viability [4] was 67% (inactive), the viability [5] was 91.1% (inactive) and the differential viability (reversal) ([6]; H69AR cells + 2 uM doxorubicin) was 4.54% (inactive). The viability [6, 16] was 86.6%, the viability [6, 17] was 91.1% and the inhibition [7] was -1.33% (inactive). For the same compound, the inhibition [8] was -1.15% (inactive), the growth inhibition [9] was 1.36% (inactive) and the growth inhibition [10] was -5.56% (inactive). For the same compound, the viability increase [11] was -4.14% (inactive), the viability [12] was 100% (inactive) and the viability [13] was 92.1% (inactive). For the same compound, the inhibition [14] was 0.24% (inactive) and the RAM network inhibition [15] was -0.16% (inactive).

In the case of CCOC(=O)c1sc2nc(NC(=O)C(C)(C)C)sc2c1C, the viability [1] is reported as 104%, the Her2 level [2] is reported as 75.5% (inactive) and the viability [3] is reported as 104% (inactive). The viability [4] was 62.8% (inactive), the viability [5] was 79.3% (inactive) and the differential viability (reversal) ([6]; H69AR cells + 2 uM doxorubicin) was 11.9% (inactive). The viability [6, 16] was 67.5%, the viability [6, 17] was 79.3% and the inhibition [7] was -3.73% (inactive). The inhibition [8] was -4.59% (inactive), the growth inhibition [9] was -1.74% (inactive) and the growth inhibition [10] was 5.62% (inactive). The viability increase [11] was -4.43% (inactive), the viability [12] was 74.5% (inactive) and the viability [13] was 74% (inactive). The inhibition [14] was -0.52% (inactive) and the RAM network inhibition [15] was 3.13% (inactive).

For Cn1c(=O)c(=O)n(C)c2cc(S(=O)(=O)CCC(=O)N3CCOCC3)ccc21, the viability [1] was 88.5%, the Her2 level [2] was 84% (inactive) and the viability [3] was 88.5% (inactive). For the same compound, the viability [4] was 106% (inactive), the viability [5] was 95% (inactive) and the differential viability (reversal) ([6]; H69AR cells + 2 uM doxorubicin) was -6.71% (inactive). The viability [6, 16] was 102%, the viability [6, 17] was 95% and the inhibition [7] was -0.4% (inactive). The inhibition [8] was 12.5% (inactive), the growth inhibition [9] was -2.16% (inactive) and the growth inhibition [10] was -4.52% (inactive). For the same compound, the viability increase [11] was -2.26% (inactive), the viability [12] was 103% (inactive) and the viability [13] was 102% (inactive). The inhibition [14] was 0.99% (inactive) and the RAM network inhibition [15] was 6.32% (inactive).

In the case of CC(C)c1ccc(C(O)c2cnc(C(C)C)n2C)cc1 (stereo not given), the viability [1] is reported as 112%, the Her2 level [2] is reported as 92% (inactive) and the viability [3] is reported as 112% (inactive). For the same compound, the viability [4] was 116% (inactive), the viability [5] was 88.1% (inactive) and the differential viability (reversal) ([6]; H69AR cells + 2 uM doxorubicin) was 6.51% (inactive). For the same compound, the viability [6, 16] was 81.6%, the viability [6, 17] was 88.1% and the inhibition [7] was -4.13% (inactive). The inhibition [8] was 2.5% (inactive), the growth inhibition [9] was -6.82% (inactive) and the growth inhibition [10] was -0.345% (inactive). The viability increase [11] was 0.64% (inactive), the viability [12] was 96.4% (inactive) and the viability [13] was 91% (inactive). The inhibition [14] was 0.355% (inactive) and the RAM network inhibition [15] was 1.77% (inactive).

With O=C(c1ccco1)N1CCN(C(=O)C2CC(c3ccc(F)cc3)=NO2)CC1 (stereo not given) the viability [1] was 88%, the Her2 level [2] was 112% (inactive) and the viability [3] was 88% (inactive). The viability [4] was 94.1% (inactive), the viability [5] was 88.5% (inactive) and the differential viability (reversal) ([6]; H69AR cells + 2 uM doxorubicin) was 0.74% (inactive). For the same compound, the viability [6, 16] was 87.8%, the viability [6, 17] was 88.5% and the inhibition [7] was -1.15% (inactive). For the same compound, the inhibition [8] was -4.17% (inactive), the growth inhibition [9] was -1.38% (inactive) and the growth inhibition [10] was 22% (inactive). The viability increase [11] was -1.41% (inactive), the viability [12] was 106% (inactive) and the viability [13] was 105% (inactive). For the same compound, the inhibition [14] was 0.47% (inactive) and the RAM network inhibition [15] was 5.01% (inactive).

For Oc1c(C(c2ccccc2)N2CCc3ccccc3C2)sc2ncnn12 (stereo not given), the viability [1] was 87.5%, the Her2 level [2] was 82.5% (inactive) and the viability [3] was 87.5% (inactive). For the same compound, the viability [4] was 74.4% (inactive), the viability [5] was 85% (inactive) and the differential viability (reversal) ([6]; H69AR cells + 2 uM doxorubicin) was -0.02% (inactive). For the same compound, the viability [6, 16] was 85.1%, the viability [6, 17] was 85% and the inhibition [7] was -2.69% (inactive). For the same compound, the inhibition [8] was -2% (inactive), the growth inhibition [9] was 7.92% (inactive) and the growth inhibition [10] was 8.2% (inactive). For the same compound, the viability increase [11] was 3.99% (inactive), the viability [12] was 97.1% (inactive) and the viability [13] was 93.3% (inactive). For the same compound, the inhibition [14] was 1.78% (inactive) and the RAM network inhibition [15] was 4.48% (inactive).
